These results are taken from PubChem BioAssay (NCI).

Several values for one entry are separate records, joined by “and”; a condition that tells them apart may be missing. Equal values may be shown once. The panel holds about 83,000 compounds, 20% with a hit somewhere; the sample as a whole holds those more often.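 How to read the values: 0–100, growth inhibition (40 = 60% inhibited); 0, no net growth; -100 to 0, cell death (-40 = 40% of starting cells died; -100 = all dead).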 Activity calls are given as the source filed them. How the source made its calls: active means growth percent below 10; inactive means the rest.

The test has as its system MDA-MB-468 breast. In words: NCI-60 one-dose screen, 48 h (100 = growth as untreated, 0 = no growth, -100 = all killed). The following applies: 10 µM unless noted.
With `COc1cc(C(=O)c2c(-c3ccccc3)oc3c(OC)cccc23)cc(OC)c1O`, the growth was 4.03% (active).
Turning to `Cc1ccc(/C=C(\C#N)n2nc3cccc(F)c3n2)cc1`, the growth is 85.2% (inactive).
Turning to `CCc1cccc2c3c(sc12)C(c1ccc(OC)cc1)C(C#N)=C(/N=C/c1ccc(Cl)cc1)O3` (stereo unspecified), the growth was -6.83% (active).
For the compound `O=C(/C=C/C12c3ccccc3C(c3ccccc31)C1C(=O)NC(=O)C12)c1ccc(Cl)cc1Cl` (stereo unspecified), the growth is 23.8% (inactive).
Consider `COc1ccc(N2CCN(C(=O)c3sc4nc(C)c(Br)c(C)c4c3N)CC2)cc1`, for which the growth was 109% (inactive).
For `CNC(=O)c1cc(Oc2ccc3nc(NC(=O)Nc4ccc(C(F)(F)F)cc4)sc3c2)ccn1`, the growth was 49.9% (inactive).
The value for `C=C(CNCCc1ccc(O)cc1)[C@@H]1CC[C@]2(CO)CC[C@]3(C)[C@H](CC[C@@H]4[C@@]5(C)CCC(=O)C(C)(C)[C@@H]5CC[C@]43C)[C@@H]12` was 8.97% (active).
In the case of `O=C(c1c[nH]c2ccccc12)c1n[nH]c(=S)n1-c1cccc(Br)c1`, the growth is 98.7% (inactive).
Then `O=C(NC1CC1)c1cc2n(n1)CC(c1ccccc1)N2` (stereo unspecified), with 98.5% (inactive); and `O=C1/C(=C/c2ccc(-c3cccc(C(F)(F)F)c3)o2)SC(=S)N1CCc1ccc(O)cc1`, with 95% (inactive); and `O=CC(O)C(O)C(O)CO` (stereo unspecified), with 104% (inactive) and 102% (inactive).
As for `Cn1c([N+](=O)[O-])cnc1/C=C1\Oc2ccc(Cl)cc2C1=O`, the growth is 7.19% (active).
The value for `Cc1nc([P+](c2ccccc2)(c2ccccc2)c2ccccc2)c(Sc2sc(-c3ccccc3)nc2[P+](c2ccccc2)(c2ccccc2)c2ccccc2)o1` was -31.6% (active).
On to `O=C(Nc1cccc(Cn2c(=O)[nH]c3ccc(Oc4ncccn4)cc3c2=O)c1)c1cc(Cl)cc(Cl)c1`, for which the growth is 50.5% (inactive).
The value for `COc1cc2c(cc1-c1c(C)noc1C)ncc1nc(C3CCCCC3)n(C3CCC(OC(F)F)CC3)c12` (stereo unspecified) was 29.8% (inactive).
In the case of `COc1ccc(Cn2c(NCCN=C(N)N)nc(=O)n(Cc3ccc(F)cc3)c2=O)cc1`, the growth was 56.7% (inactive) and 33.4% (inactive).
Regarding `CN(C)c1nc2c(N)ncnc2n1C1OC(CO)C(O)C1O` (stereo unspecified), the growth is 102% (inactive).
With `Cc1cc(Nc2nc(-c3ccncc3)nc3ccccc23)n[nH]1`, the growth was 84.2% (inactive).
Consider `Nc1ccc2c(c1)/C(=N/O)c1cc([N+](=O)[O-])ccc1-2`, for which the growth is 89.8% (inactive).
As for `O=[N+]([O-])c1ccc(Oc2nc(Nc3ccc(O[C@H]4CO[C@H]5[C@@H]4OC[C@@H]5O)c(Cl)c3)ncc2F)c(Cl)c1`, the growth was 15.8% (inactive).
In the case of `O=C(O)COc1ccc(OCC(=O)O)cc1`, the growth was 2.23% (active).
Turning to `COc1cc(-c2cc(C(=O)N3CCN(C(=O)c4ccccc4NCc4ccco4)CC3)nc3cc(-c4ccccc4)nn23)cc(OC)c1OC`, the growth was 0.207% (active).
For the compound `COc1ccc(-c2nnc(SCC(=O)Nc3ccc(C(=O)/C=C/c4ccccc4)cc3)o2)cc1OC`, the growth is 91.1% (inactive).
Consider `COc1ccc2c(c1)OC(N)=C(C#N)C2c1ccc(F)cc1` (stereo unspecified), for which the growth was 7.54% (active).
Then `C=CCn1c(SCC(=O)Nc2ccc(C(=O)/C=C/c3ccc(Cl)cc3)cc2)nnc1-c1ccc(Cl)c(Cl)c1`, with 81.5% (inactive).
On to `CCN(CC)CCOc1ccc2c(c1)C(=O)c1cc(OCCN(CC)CC)ccc1-2`, for which the growth is 14.9% (inactive) and -13.8% (active).
